# Measurements reported in article PMC11574364.
# What was measured:
# Assay in all cases: protein domain microarray probed with biotinylated miRNA; Domain array: 20 mM Tris-HCl pH 7.4, 200 mM KCl, 0.2 mM EDTA, 0.05% NP40, 2 ug/ul heparin, overnight 4 C. ORF array: PBS pH 7.0 with RNase inhibitor, 100 ng RNA; high values mean tight binding
# Conditions in all cases: ssRNA
# [1] = target: T1, DAZL (Homo sapiens, UniProt Q92904)
# T1 sequence: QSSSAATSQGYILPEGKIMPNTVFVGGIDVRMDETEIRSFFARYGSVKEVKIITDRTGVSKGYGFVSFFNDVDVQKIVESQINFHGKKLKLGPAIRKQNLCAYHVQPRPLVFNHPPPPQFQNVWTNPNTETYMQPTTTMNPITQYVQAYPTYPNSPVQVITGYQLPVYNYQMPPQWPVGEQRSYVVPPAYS
# [2] = target: T2, NOL8 (Homo sapiens, UniProt Q76FK4)
# T2 sequence: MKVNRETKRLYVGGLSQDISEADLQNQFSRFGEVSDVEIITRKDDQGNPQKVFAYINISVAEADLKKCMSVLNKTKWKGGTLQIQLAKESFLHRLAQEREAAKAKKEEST
# [3] = target: T3, hnRNP-A0 (Homo sapiens, UniProt Q13151)
# T3 sequence: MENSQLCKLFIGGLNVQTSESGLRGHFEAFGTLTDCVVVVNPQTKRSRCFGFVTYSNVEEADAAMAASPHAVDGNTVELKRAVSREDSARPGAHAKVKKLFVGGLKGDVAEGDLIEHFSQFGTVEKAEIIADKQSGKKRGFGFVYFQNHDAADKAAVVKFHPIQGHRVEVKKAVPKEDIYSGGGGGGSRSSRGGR
# [4] = target: T4, NeuN (Homo sapiens, UniProt A6NFN3)
# T4 sequence: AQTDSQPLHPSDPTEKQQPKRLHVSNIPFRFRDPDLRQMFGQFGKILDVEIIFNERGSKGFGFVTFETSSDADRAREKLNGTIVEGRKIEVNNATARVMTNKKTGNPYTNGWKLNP
# [5] = target: T5, hnRNP-2H9 (Homo sapiens, UniProt P31942)
# T5 sequence: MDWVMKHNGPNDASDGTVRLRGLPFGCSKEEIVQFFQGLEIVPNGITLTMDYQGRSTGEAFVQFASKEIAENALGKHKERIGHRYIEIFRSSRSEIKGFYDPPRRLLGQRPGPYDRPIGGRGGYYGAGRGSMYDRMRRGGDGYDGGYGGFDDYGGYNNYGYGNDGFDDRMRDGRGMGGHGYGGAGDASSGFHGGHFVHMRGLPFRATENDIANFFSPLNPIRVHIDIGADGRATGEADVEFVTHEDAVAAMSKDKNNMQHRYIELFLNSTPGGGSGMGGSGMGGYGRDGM
# [6] = target: T6, CPEB4 (Homo sapiens, UniProt Q17RY0)
# T6 sequence: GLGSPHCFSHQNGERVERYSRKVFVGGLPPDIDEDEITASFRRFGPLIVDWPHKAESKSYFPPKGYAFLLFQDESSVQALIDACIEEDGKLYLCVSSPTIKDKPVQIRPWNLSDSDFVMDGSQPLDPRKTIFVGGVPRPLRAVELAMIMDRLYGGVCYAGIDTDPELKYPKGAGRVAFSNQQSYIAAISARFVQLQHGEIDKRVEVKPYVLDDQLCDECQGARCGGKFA
# [7] = target: CELF5(3) (Homo sapiens, UniProt Q8N6W0)
# Chain of CELF5(3) (Q8N6W0 376-485): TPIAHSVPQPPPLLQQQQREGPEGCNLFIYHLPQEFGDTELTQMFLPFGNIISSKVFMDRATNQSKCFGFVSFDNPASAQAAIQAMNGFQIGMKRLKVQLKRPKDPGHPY
# [8] = target: CPEB1 (Homo sapiens, UniProt Q9BZB8)
# Chain of CPEB1 (Q9BZB8 290-531): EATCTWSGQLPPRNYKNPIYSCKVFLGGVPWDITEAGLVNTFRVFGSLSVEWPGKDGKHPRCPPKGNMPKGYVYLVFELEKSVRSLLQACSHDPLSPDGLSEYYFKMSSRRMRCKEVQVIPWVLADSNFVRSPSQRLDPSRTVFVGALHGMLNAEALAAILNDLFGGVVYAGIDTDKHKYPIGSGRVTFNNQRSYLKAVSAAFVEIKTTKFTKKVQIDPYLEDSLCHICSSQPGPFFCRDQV
# [9] = target: T7, MYEF2(3) (Homo sapiens, UniProt Q9P2K5)
# T7 sequence: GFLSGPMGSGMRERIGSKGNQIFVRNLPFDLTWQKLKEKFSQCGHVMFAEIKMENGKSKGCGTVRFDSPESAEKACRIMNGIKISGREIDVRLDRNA
# [10] = target: T8, CstF-64T (Homo sapiens, UniProt Q9H0L4)
# T8 sequence: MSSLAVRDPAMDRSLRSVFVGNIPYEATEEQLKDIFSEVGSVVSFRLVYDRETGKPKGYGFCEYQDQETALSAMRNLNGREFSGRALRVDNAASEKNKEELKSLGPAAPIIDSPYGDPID
Sequence,binding signal [1],binding signal [2],binding signal [3],binding signal [4],binding signal [5],binding signal [6],binding signal [7],binding signal [8],binding signal [9],binding signal [10]
AGAGGUAGUAGGUUGCAUAGUU,362 ± 63.4 fluorescence intensity,33.7 ± 0.233 fluorescence intensity,3219 ± 6.02 fluorescence intensity,2786.2 ± 1.57 fluorescence intensity,466 ± 9.64 fluorescence intensity,130 ± 29.4 fluorescence intensity,1050 ± 99.1 fluorescence intensity,377 ± 32.4 fluorescence intensity,578 ± 21.2 fluorescence intensity,1930 ± 88 fluorescence intensity
CAGUGCAAUGAUGAAAGGGCAU,42.2 ± 30.1 fluorescence intensity,34.8 ± 9.25 fluorescence intensity,990 ± 34.9 fluorescence intensity,2230 ± 258 fluorescence intensity,533 ± 18.5 fluorescence intensity,55.3 ± 15.5 fluorescence intensity,378 ± 41 fluorescence intensity,186 ± 8.15 fluorescence intensity,261.9 ± 2.02 fluorescence intensity,418 ± 14.4 fluorescence intensity
UGAGGUAGUAGGUUGUGUGGUU,433 ± 5.39 fluorescence intensity,66.3 ± 9.47 fluorescence intensity,2115 ± 15 fluorescence intensity,1967 ± 2.72 fluorescence intensity,443 ± 62 fluorescence intensity,290 ± 49.8 fluorescence intensity,1040 ± 35.6 fluorescence intensity,462.1 ± 2.31 fluorescence intensity,635 ± 16.7 fluorescence intensity,1870 ± 24.6 fluorescence intensity
UAGCUUAUCAGACUGAUGUUGA,238 ± 9.04 fluorescence intensity,–,153 ± 38.7 fluorescence intensity,1430 ± 113 fluorescence intensity,–,52.4 ± 15.6 fluorescence intensity,118 ± 40.8 fluorescence intensity,37.9 ± 2.09 fluorescence intensity,39.3 ± 2.37 fluorescence intensity,109 ± 3.13 fluorescence intensity
UGAGGUAGUAGGUUGUAUGGUU,303 ± 13.1 fluorescence intensity,49 ± 3.09 fluorescence intensity,2280 ± 31.4 fluorescence intensity,2130 ± 66 fluorescence intensity,368 ± 23.9 fluorescence intensity,148 ± 21.1 fluorescence intensity,1000 ± 43 fluorescence intensity,312 ± 54.2 fluorescence intensity,560 ± 17.7 fluorescence intensity,853 ± 47 fluorescence intensity
UGAGGUAGUAGGUUGUAUAGUU,94.2 ± 11 fluorescence intensity,20.3 ± 2.97 fluorescence intensity,1310 ± 111 fluorescence intensity,866 ± 44.2 fluorescence intensity,151 ± 11.1 fluorescence intensity,82.4 ± 7.2 fluorescence intensity,450 ± 137 fluorescence intensity,110 ± 9.17 fluorescence intensity,190.1 ± 1.74 fluorescence intensity,387 ± 8.85 fluorescence intensity
